# Counter-ions that a name gives are not always drawn. A number with no mark means an inactive call.
# Tests used:
# Conditions in all cases: 20 µM
# [1] = system: Salmonella enterica typhimurium; assay: growth AUC normalised to DMSO control (fraction of control); higher = less growth inhibition, active = hit call of the paper
# How it was run: (§1)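 Hemin and NAD were added to the medium for Haemophilus parainfluenzae. All pathogens, after two anaerobic passages, were inoculated at a starting OD578 of 0.01 into pre-reduced mGAM plates with 20 μM compound and 1% DMSO under breathable seals, and OD578 was read hourly for 24 h in three biological replicates. AUC of each growth curve was obtained with the trapezoidal rule up to the exponential-to-stationary transition and normalised to DMSO controls from the same plate.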
# [2] = system: Shigella flexneri; assay: as above
# How it was run: as §1
# [3] = system: Vibrio cholerae; assay: as above
# How it was run: as §1
# [4] = system: Yersinia pseudotuberculosis; assay: as above
# How it was run: as §1
# [5] = system: P. vulgatus RND KO; assay: growth AUC normalised to DMSO control (median) (fraction of control); higher = less growth inhibition, active = hit call of the paper
# How it was run: (§2)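 After two overnight anaerobic passages, strains were inoculated at OD578 0.01 into mGAM in 96-well plates containing approved-drug library compounds at 20 μM and 1% DMSO. Growth was followed by reading OD578 hourly for 24 h within an anaerobic incubator. Area under the curve, taken by the trapezoidal rule up to the start of stationary phase, was normalised to same-plate vehicle wells, and the median of three biological replicates is listed.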
# [6] = system: P. vulgatus WT; assay: as above
# How it was run: as §2
# [7] = system: S. enterica typhimurium WT; assay: as above
# How it was run: as §2
# [8] = system: S. enterica typhimurium tolC KO; assay: as above
# How it was run: as §2
# 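For growth AUC normalised to DMSO control (median) in this document: active when median AUC fell below 0.1.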
SMILES,growth AUC normalised to DMSO control [1],growth AUC normalised to DMSO control [2],growth AUC normalised to DMSO control [3],growth AUC normalised to DMSO control [4],growth AUC normalised to DMSO control [5],growth AUC normalised to DMSO control [6],growth AUC normalised to DMSO control [7],growth AUC normalised to DMSO control [8]
CC(=O)N[C@@H](CC(C)C)C(=O)O [N-Acetyl-L-leucine],1.04,1.01,1.03,1,0.99,0.997,0.999,0.996
CN1CCN(C2=Nc3cc(Cl)ccc3Nc3ccccc32)CC1 [Clozapine],1.02,1.05,0.969,1,1.01,1.02,1,0.977
O=C(OCCOCCO)c1ccccc1Nc1cccc(C(F)(F)F)c1 [Etofenamate],1.01,0.979,0.977,0.991,0.832,0.909,1,0.858
Cc1ccc(N(CC2=NCCN2)c2cccc(O)c2)cc1 [Phentolamine hydrochloride],1.03,1.01,1.02,0.975,1,0.991,0.999,0.99
Cc1scc2c1N(C(=O)CN1CCN(C)CC1)c1ccccc1NC2=O [Telenzepine dihydrochloride],1.02,1.01,1.01,0.993,0.995,0.983,1.01,0.999
Cn1c(=O)c2c(ncn2CCO)n(C)c1=O [Etofylline],0.998,0.993,1.01,1.01,0.998,1.02,0.999,0.993
O=c1[nH]c(=O)n([C@H]2C[C@H](O)[C@@H](CO)O2)cc1I [Idoxuridine],0.909 (active),0.861 (active),0.992,0.984,1.01,1.05,0.936,0.933
CCCCNc1ccc(C(=O)OCCOCCOCCOCCOCCOCCOCCOCCOCCOC)cc1 [Benzonatate],1.01,0.993,0.996,0.989,1.01,0.954,1,1
CCC1NC(=O)c2cc(S(N)(=O)=O)c(Cl)cc2N1 (stereo not drawn) [Quinethazone],1.01,1.03,1.05,1.01,1.06,1.12,1.01,1.01
CC[C@H](c1ccc(O)cc1)[C@@H](CC)c1ccc(O)cc1 [Hexestrol],0.998,1,0.932,0.999,0.766,0.825,0.989,0.889
C=CCSCC1Nc2cc(Cl)c(S(N)(=O)=O)cc2S(=O)(=O)N1 (stereo not drawn) [Althiazide],1.04,1.08,1.03,0.985,1.04,1.08,1.01,1.01
Clc1ccccc1CN1CCc2sccc2C1 [Ticlopidine hydrochloride],0.975,0.988,0.947,1.01,0.986,0.997,0.967,0.973
O=C(NCCNCC(O)COc1ccc(O)cc1)N1CCOCC1 (stereo not drawn) [Xamoterol hemifumarate],0.969,0.945,0.98,0.993,0.991,0.982,1.01,0.99
CN(C)CCCN1c2ccccc2Sc2ccc(Cl)cc21 [Chlorpromazine hydrochloride],0.996,0.983,0.877 (active),0.985,0.924,0.903,1,0.962
CC(C)Cn1cnc2c(N)nc3ccccc3c21 [Imiquimod],1.02,1.05,1.06,1.01,0.986,0.951,0.997,0.994
OCC(O)CN1CCN(c2ccccc2)CC1 (stereo not drawn) [Dropropizine],1.02,1.06,1.04,1.01,1.05,1.06,0.991,0.981

# From the supplement of paper PMC12350171
